Bioassay records deposited in PubChem by National Center for Advancing Translational Sciences (NCATS).
Shown are actives, neighbours in structure and some others; about 0.43% of the full set was active somewhere.
Rango dissoc inh – inhibitors of RanGTP-induced Rango-importin beta complex dissociation; Potency, µM (highest dose often 46.1 µM); O95149+P62826; hit rate 0.071% among 340,000; Biochemical FRET Rango-importin beta, RanGTP-induced dissociation; AID 540253; calls by dose curve; further: nearly all actives have a fitted effect of over 45% in size
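Two FRET readings bracket the reaction: one 5 min after compound meets Rango–importin beta, another 45 min after RanGTP-RCC1 (0.6 uM Ran, 0.2 uM RCC1, 2 mM GTP) is added. Only the second defines inhibition.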
EPAC1 ag – EPAC1 (human) agonism | O95398 | hit rate 0.073% among 360,000 | EPAC1 agonist qHTS, biochemical assay; response scale: 100% = response to 6.5 mM cAMP | Potency, µM (top dose mostly 154 µM), most hits filed as activators | AID 720707; further: nearly all actives have a fitted effect of over 60% in size
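Nucleotide exchange by EPAC1 (100 nM) on Rap1B–BODIPY-GDP (250 nM) in the presence of 50 uM GDP is tracked fluorescently at 480/540 nm over 30 min. Signals are normalized to a 6.5 mM cAMP control.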
Rango complex inh – Rango-importin beta binding inhibition; Q14974; Rango CFP/YFP FRET sensor + importin beta, 45 min; Potency, µM (highest dose often 92.2 µM); hit rate 0.031% among 340,000; calls by dose curve; further: nearly all actives have a fitted effect of over 15% in size
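Inhibition scored from the CFP 486 nm/YFP 530 nm FRET ratio 45 min after adding 0.125 microM importin beta to 50 nM Rango biosensor preincubated 5 min with compound (room temperature, PBS with DTT, Tween-20, BSA). No-importin wells as positive control.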
EPAC2 agonist – EPAC2 (human) agonism. hit rate 0.079% among 360,000. AID 720711. EPAC2 activation, biochemical qHTS; response scale: 100% = 6.5 mM cAMP response. Potency, µM (series often up to 154 µM), actives largely listed as activators; further: nearly all actives have a fitted effect of over 50% in size
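Setup: EPAC2 100 nM, labeled Rap1B complex 250 nM, free GDP 50 uM. Compound titrations pinned in, brief spin, 5 min room temperature incubation. Kinetic fluorescence read over 30 min, normalized to 6.5 mM cAMP.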
EPAC2 antagonist – antagonists of human EPAC2; Q8WZA2; EPAC2 GEF exchange of Rap1B-BODIPY-GDP, fluorescence; Potency, µM (highest dose often 114 µM), actives largely listed as inhibitors; hit rate 0.18% among 360,000; further: nearly all actives have a fitted effect of over 45% in size
EPAC1 antagonist – antagonists of human EPAC1; EPAC1 GEF assay, Rap1b-BODIPY-GDP exchange fluorescence; hit rate 0.14% among 360,000; O95398; Potency, µM (top dose mostly 115 µM), usual class: inhibitors; further: nearly all actives have a fitted effect of over 50% in size
Numbers stand for hits; . = inactive; ? = inconclusive; / = no result given. Unless noted, the call rests on the fitted dose curve; in most records, active means well fitted curve in the direction sought with a large enough effect; inconclusive means small, poorly fitted or top-dose-only effect, or another doubt; inactive means no such curve, though single readings can be large; an effect the other way counts as inactive or inconclusive.

SMILES	Rango dissoc inh	EPAC1 ag	Rango complex inh	EPAC2 agonist	EPAC2 antagonist	EPAC1 antagonist
CCN1C/C(=C/c2ccc(N3CCOCC3)cc2)C(=O)/C(=C/c2ccc(N3CCOCC3)cc2)C1	?	63.1µM	?	89.1µM	.	.
FC(F)c1nc2nc(Cl)c(Cl)nc2[nH]1	/	.	/	.	.	.
COc1ccc2cc3[n+](cc2c1O)CCc1cc2c(cc1-3)OCO2	/	.	/	.	89.1µM	?
CCc1nnc(NC(=O)CSc2nnc(Cc3cccn3C)n2C)s1	.	.	.	.	.	.
CC1(C)c2[nH]c3ccccc3c2C[C@@H]2C(=O)N(Cc3ccccc3Cl)C(=O)N21	11.6µM	.	?	.	.	.
O=C(c1ccccc1)c1ccc2nc(-c3ccco3)c(-c3ccco3)nc2c1	?	.	?	.	.	50.1µM
C=CCn1c(=O)/c(=C/c2ccc(C)o2)s/c1=C(/C#N)C(=O)c1ccccc1	?	.	?	100µM	.	.
Cc1csc2nc(NC(=O)c3ccccc3)sc(=O)c12	5.8µM	.	?	.	.	.
Cc1cccc(N2CCN(C(=O)Cc3cn(C)c4ccccc34)CC2)c1C	?	.	?	.	.	.
CC(C)N(C)c1ncnc2c1ncn2[C@H]1CN(Cc2cccnc2)C[C@@H](CO)O1	/	.	/	.	.	.
COc1ccc2c(/C=C/c3cc[n+](C)cc3)c[nH]c2c1	.	.	?	.	.	.
COc1cccc(/C=C2\SC(N)=NC2=O)c1OS(=O)(=O)c1ccccc1	.	.	.	.	.	.
Cc1ccc(NC(=O)CS(=O)CC(=O)N2CCN(C3CCCC3)CC2)cc1 (stereo not given)	.	.	.	.	.	.
CC(C)(C)NC(=O)NC(=O)CN1CCN(S(=O)(=O)c2ccccc2)CC1	.	.	.	.	.	.
O=C(O)CN1C(=O)/C(=C\c2cccc(OCc3ccc(F)cc3)c2)SC1=S	.	.	.	.	?	.
Cc1cc(NC(=O)C(C)SCC(=O)Nc2ccc(C(=O)OC(C)C)cc2)no1 (stereo not given)	/	.	/	.	.	.
CN(C)CCCN(C(=O)c1cc2cc([N+](=O)[O-])ccc2s1)c1nc2cc3c(cc2s1)OCCO3	.	.	.	.	50.1µM	?
C=CCN1C(=O)/C(=C/c2ccc(OC(C)=O)c(OCC)c2[N+](=O)[O-])SC1=S	.	.	.	.	.	70.8µM
COc1cc2c(cc1OC)-c1cc3ccc(OC)c(OC)c3c[n+]1CC2	.	.	.	.	.	.
O=C(NCCc1ccccc1)c1ccc2nc(-c3ccco3)c(-c3ccco3)nc2c1	?	.	?	.	.	?
N#CC(Sc1ccccn1)c1ccc(Cl)cc1Cl (stereo not given)	.	.	.	.	25.1µM	.
COc1ccc(/C=C2\SC(=S)NC2=O)cc1OS(=O)(=O)c1ccc(NC(C)=O)cc1	.	.	.	.	50.1µM	?
COc1ccc(C(=O)NNC2=NCCCCC2)cc1	.	.	.	.	.	.
CCOc1ccc(/C=C2\SC(=S)NC2=O)cc1OC	.	.	.	.	12.6µM	?
Cc1ccc2[nH]cc(/C=C/c3cc[n+](C)cc3)c2c1	?	100µM	?	?	.	.
SMILES	Rango dissoc inh	EPAC1 ag	Rango complex inh	EPAC2 agonist	EPAC2 antagonist	EPAC1 antagonist
CCOc1cc(/C=N/NC(=O)c2ccc3c(c2)OCCO3)cc(Br)c1O	?	.	?	.	.	70.8µM
COC(=O)c1ccc(OC)c(-c2c(OC)cc(OC)cc2OC)c1	.	.	.	.	.	.
Cc1ccc(/C=c2\sc3nc(-c4ccccc4Br)nn3c2=O)o1	.	.	.	.	.	.
O=C(COc1ccccc1C(=O)N/N=C\c1ccc(O)c(O)c1)N/N=C/c1ccc(O)c(O)c1	.	.	.	.	.	10µM
O=C(COC(=O)C1CCN(c2ccc(C(F)(F)F)cn2)CC1)Nc1ccc(Cl)cc1	.	.	.	.	.	.
CCOC(=O)c1sc2nc3c(cc2c1N)COC(C)(CC)C3 (stereo not given)	?	.	?	.	.	.
COc1cccc(/C=C2\SC(=S)NC2=O)c1OS(=O)(=O)c1ccc(NC(C)=O)cc1	.	.	.	.	.	79.4µM
O=C(O)CN1C(=O)/C(=C\c2cccc(OCc3ccccc3F)c2)SC1=S	.	.	.	.	89.1µM	?
Cc1ccc(CSC2=NCCN2S(=O)(=O)c2ccc(F)cc2)cc1	.	.	.	.	50.1µM	?
C[C@@H]1CC=C[C@@H]2[C@H]1C(=O)N(Cc1ccccc1)[C@H]2c1ccccc1Br	.	.	.	.	25.1µM	.
CCc1ccc(-n2cccc2/C=C2/C(=N)N3C(=NC2=O)SN=C3S(C)(=O)=O)cc1	.	.	?	.	.	79.4µM
CCCCNc1nc2sc3c(c2c(=O)n1-c1cccc(Cl)c1)CCN(C)C3	?	.	?	.	.	.
Cc1ccccc1CN1C(=O)[C@@H]2Cc3c([nH]c4ccccc34)C(C)(C)N2C1=O	.	.	.	.	.	.
O=[N+]([O-])c1ccc(N2CCOCC2)cn1	.	.	.	.	.	.
Cc1ccc(/C=C/C(=O)c2ccccc(=O)c2O)c(C)c1	8.2µM	.	?	.	.	?
COc1cc2cc(Oc3ccc4ccc(=O)oc4c3)c(=O)oc2cc1O	?	79.4µM	?	.	.	50.1µM
CCCCCNc1nc2sc3c(c2c(=O)n1-c1cccc(Cl)c1)CCN(C)C3	16.4µM	.	?	.	.	.
CCCc1cc(=O)[nH]c(SCC(=O)N(C)CC(=O)Nc2ccc(C)cc2)n1	.	.	.	.	.	.
O=C(Nc1nc2ccc(Cl)cc2s1)C1CCCO1 (stereo not given)	.	.	.	7.94µM	.	.
CCc1ccc2c(c1)NC(=O)C2(C)Cc1ccc(C(F)(F)F)o1 (stereo not given)	/	.	/	.	20µM	.
CCOC(=O)c1c(NC(C)=O)sc2c1CCC(C=O)=C2Sc1ccccc1	14.6µM	.	?	.	.	.
O=C(Nc1ccc2nc(-c3ccco3)c(-c3ccco3)nc2c1)N1CCCCCC1	?	.	?	.	.	39.8µM
O=C(CC1Sc2ccccc2NC1=O)Nc1ccccc1[N+](=O)[O-] (stereo not given)	.	.	?	.	.	.
CC[n+]1ccc(/C=C/c2c[nH]c3ccccc23)cc1	?	?	?	100µM	.	.
CS(=O)(=O)c1ccc2nc(NC(=O)C3CCCO3)sc2c1 (stereo not given)	.	.	.	.	.	.
COc1cccc(-c2ncc3ccccc3c2COC(=O)N2CCOCC2)c1	.	.	.	.	.	.
O=C(Nc1cccnc1Cl)c1cccc(S(=O)(=O)N2CCOCC2)c1	.	.	?	.	.	.
